Experimental data from PubChem BioAssay (Tox21).
Results filed as inconclusive are left out. Entries that show only a call come without a potency. Activity calls are given as the source filed them. Calls come from the whole dose curve.

Experiment: qHTS assay for small molecule agonists of the p53 signaling pathway - cell viability (AID 651633); note: nearly all actives have a fitted effect of over 30% in size
Settings: p53RE-bla HCT-116 viability, ATP luminescence, 16 h; series mostly up to 83.3 µM
In short: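 Viability counter-read: CellTiter-Glo luminescence (30 min, room temperature) in the same p53RE-bla plates. These plates had been exposed to compounds for 16 h at 37 C.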
Potency is the fitted concentration of half-maximal effect.

| SMILES | Potency |
| --- | --- |
| CN1CC[C@H](c2c(O)cc(O)c3c(=O)cc(-c4ccccc4Cl)oc23)[C@H](O)C1 | inactive |
| c1ccc2occc2c1 | inactive |
| CC(C)Cc1ccc([C@H](C)C(=O)O)cc1 | inactive |
| CC[N+](CC)(CC)CCC(O)(c1ccccc1)C1CCCCC1 (stereo unspecified) | inactive |
| O=C1C2CC3CC1CC(O)(C3)C2 | inactive |
| Cc1c(N)nc([C@H](CC(N)=O)NC[C@H](N)C(N)=O)nc1C(=O)N[C@H](C(=O)N[C@H](C)[C@@H](O)[C@H](C)C(=O)N[C@H](C(=O)NCCc1nc(-c2nc(C(=O)NCCCCN=C(N)N)cs2)cs1)[C@@H](C)O)[C@@H](O[C@@H]1O[C@@H](CO)[C@@H](O)[C@H](O)[C@@H]1O[C@H]1O[C@H](CO)[C@@H](O)[C@H](OC(N)=O)[C@@H]1O)c1cnc[nH]1 | inactive |
| CC[C@@]1([C@@H]2O[C@@H]([C@H]3O[C@@](O)(CO)[C@H](C)C[C@@H]3C)C[C@@H]2C)CC[C@H]([C@]2(C)CC[C@]3(C[C@H](O)[C@@H](C)[C@@H]([C@@H](C)[C@@H](OC)[C@H](C)C(=O)O)O3)O2)O1 (stereo in doubt) | inactive |
| CCC(C)(C)c1ccc(CC(C)CN2C[C@@H](C)O[C@@H](C)C2)cc1 (stereo partly specified) | 26.6 µM (active) |
| O=C1c2ccccc2-c2n[nH]c3cccc1c23 | inactive |
| CCCCCCCCCCCCCCCCC(C(=O)O)C(O)(CC(=O)O)C(=O)O (stereo unspecified) | 29.8 µM (active) |
| CO/N=C(\C(=O)N[C@@H]1C(=O)N2C(C(=O)O)=C(C[N+]3(C)CCCC3)CS[C@H]12)c1csc(N)n1 | inactive |
